# From PubChem
# D2 PAM-1 – Beta-Arrestin HTS for Positive Allosteric Modulators of the Human D2 Dopamine Receptor: Potentiators. D(2) dopamine receptor (Homo sapiens), P14416. DiscoveRx D2 beta-arrestin cells, luminescence, 90 min; 100% = 57 uM dopamine signal. potentiation, % (no concentration beside the values). actives 0.23% (n = 360,000); in the data active = potentiation above about 50%; inconclusive = mostly about 30% to 49%
#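 D2 cells co-treated with compound plus 50 nM dopamine (EC20) for 90 min at 37 deg C to detect potentiation. Beta-arrestin recruitment was read as enzyme-fragment luminescence after 1 h at ambient temperature. Full response was set by 57 uM dopamine.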
# D2 antag – HTS Assay for Allosteric Antagonists of the Human D2 Dopamine Receptor: Primary Screen for Antagonists | D(2) dopamine receptor (Homo sapiens), P14416 | HEK293 TREx D2 cells, calcium flux, dopamine EC80 | inhibition, % at 10 µM | actives 2% (n = 340,000); in the data active = inhibition above about 30%; inactive = below that, where a call was filed
#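 Antagonism is scored as inhibition of an EC80 dopamine-evoked calcium signal in a force-coupled, tetracycline-inducible HEK293 T-REx D2 line, with compound present 180 s before agonist.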
# D2 ag-1 – HTS Assay for Allosteric Agonists of the Human D2 Dopamine Receptor: Primary Screen for Agonists; D(2) dopamine receptor (Homo sapiens), P14416; HEK293 T-REx D2 cells, calcium flux agonist mode; activation, % at 2 µM; actives 0.53% (n = 340,000);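 active = activation over 3 SD above normal in the single-dose calcium agonist read, cut at about 30% in these data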
#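 In this primary screen, compounds producing a positive calcium signal within 180 s of addition to tetracycline-induced, force-coupled HEK293 Trex D2 cells are flagged; cells are dye-loaded with a no-wash calcium kit beforehand.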
# D2 PAM-2 – HTS Assay for Positive Allosteric Modulators of the Human D2 Dopamine Receptor: Primary Screen for Potentiators; D(2) dopamine receptor (Homo sapiens), P14416; HEK293 T-REx D2, calcium flux, EC20 dopamine potentiation; potentiation, % at 10 µM; actives 0.34% (n = 340,000); AID 485347, 2010;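 active = potentiation over 3 SD above the plate norm, cut at about 30% in these data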
#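 Tetracycline-induced HEK293 T-REx cells force-coupled to calcium signalling expressed D2; compounds were pin-added after a 10 s baseline, read kinetically 180 s, then an EC20 dopamine challenge followed with a further 180 s calcium read.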
# D2 ag-2 – Beta-Arrestin HTS for Positive Allosteric Modulators of the Human D2 Dopamine Receptor: Agonists | D(2) dopamine receptor (Homo sapiens), P14416 | DiscoveRx PathHunter D2 beta-arrestin, luminescence, 90 min; 100% = 57 uM dopamine signal | activation, % (concentration not given with the values) | actives 0.084% (n = 360,000) | AID 624465, 2012; in the data active = activation above about 40%; inconclusive = between about 15% and that limit
#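 Agonist mode: compounds alone added to overnight-plated D2 PathHunter cells for 90 min at 37 C, with 57 uM final dopamine (EC100) defining full response. Beta-arrestin recruitment detected by chemiluminescent reagent, read after 1 h at ambient temperature.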
# D3 ag – qHTS of D3 Dopamine Receptor Agonist: D3 Dopamine Receptor B-arrestin Agonist Confirmatory Assay; AID 720506, 2013; DiscoveRx D3 beta-arrestin cells, luminescence, 90 min; shares compounds with D2 ag-1; Potency, µM (doses to about 76.9 µM), hits mostly activators; actives 4% (n = 2,300); also: nearly all actives have a fitted effect of over 70% in size
# Target sequence (P35462 whole entry, looked up): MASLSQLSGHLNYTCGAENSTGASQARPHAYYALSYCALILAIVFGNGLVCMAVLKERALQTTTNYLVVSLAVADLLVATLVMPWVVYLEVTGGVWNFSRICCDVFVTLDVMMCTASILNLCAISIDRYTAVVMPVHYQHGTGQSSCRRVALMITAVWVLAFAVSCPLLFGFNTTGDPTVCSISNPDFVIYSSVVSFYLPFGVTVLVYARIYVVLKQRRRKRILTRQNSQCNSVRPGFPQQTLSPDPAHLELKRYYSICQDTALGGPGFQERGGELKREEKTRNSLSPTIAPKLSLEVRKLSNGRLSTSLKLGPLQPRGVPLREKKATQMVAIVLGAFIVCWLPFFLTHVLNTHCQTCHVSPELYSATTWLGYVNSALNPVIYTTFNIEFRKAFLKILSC
# D2 ag-3 – qHTS of D3 Dopamine Receptor Agonist: D2 Dopamine Receptor B-arrestin Agonist Counterscreen. shares compounds with D2 ag-1. DiscoveRx PathHunter D2 beta-arrestin, luminescence, 90 min; response scale: percent relative to full dopamine signal. Potency, µM (highest dose often 76.9 µM), usual class: activators. actives 5.9% (n = 2,300). AID 720507, 2013; also: nearly all actives have a fitted effect of over 70% in size
# Numbers stand for hits; 0 = inactive; ? = inconclusive; - = no result shown. In the library only some 2.4% were active in any assay of this set; here they are far more common. Unless noted, calls follow the shape of the dose curve; as a rule, active = well fitted activation curve with a large enough effect; inconclusive = small, poorly fitted or top-dose-only effect; inactive = flat fitted curve, though single readings scatter.
SMILES,D2 PAM-1,D2 antag,D2 ag-1,D2 PAM-2,D2 ag-2,D3 ag,D2 ag-3
O=C(NCCCc1nc2ccccc2n1Cc1ccccc1F)c1ccco1,-,-,0,0,-,-,-
O=C(NCCN1CCN(c2ccccc2)CC1)Nc1cccc(Br)c1,0,0,0,0,0,-,-
O=C(CN1CCN(c2ncccn2)CC1)NCc1ccc2c(c1)OCO2,0,37,56,0,?,0,0
COc1cccc(CNC(=O)c2ccc(NC(=O)N3CCCCc4ccccc43)cc2)c1,-,-,0,0,-,-,-
O=S(=O)(c1ccc(OCC(O)CN2CCN(c3ccccc3O)CC2)cc1)N1CCOCC1 (stereo not given),0,69,71,0,?,?,28µM
CCOc1ccccc1NC(=O)CCc1c(C)nc2c(c(C)nn2-c2ccccc2)c1C,-,-,0,0,-,-,-
CCC(=O)NNc1ncnc2c1cnn2C,0,48,0,0,0,0,0
O=C(NCCc1ccc(Cl)cc1)C1CCN(Cc2cc3ccccc3n2Cc2ccccc2)CC1,-,-,0,0,-,-,-
Cc1cccc(-n2c(CNC(=O)c3ccc(S(=O)(=O)N4CCCC4)cc3)n[nH]c2=S)c1,0,0,0,0,0,-,-
OC(COCC1COc2ccccc2O1)CN1CCN(c2ccccc2F)CC1 (stereo not given),0,84,60,0,0,?,?
CCOC(=O)c1ccc(NC(=O)c2c(NCc3sccc3C)sc3c2CCCCC3)cc1,-,-,-,0,-,-,-
CCOC(=O)Cn1c(=O)oc2cc(S(=O)(=O)N3CCN(c4ccc(F)cc4)CC3)ccc21,-,-,0,0,-,-,-
Cc1sc(-c2cc3c([nH]c2=O)CC(c2ccccc2)CC3=O)nc1-c1ccc(Cl)cc1 (stereo not given),-,-,0,0,-,-,-
COc1ccc(NC(=O)CCN2CCN(c3ccc(F)cc3)CC2)cc1,0,77,65,0,0,0,0
[N-]=C=C1C(=S)NC(=O)[C@H]([n+]2ccccc2)[C@H]1c1ccc(Cl)cc1,0,0,0,0,0,-,-
Cn1nnnc1SCCCNCc1ccccc1OCc1ccc(Cl)cc1,-,-,-,0,-,-,-
CN(CCOc1cccc(C(F)(F)F)c1)Cc1ccccc1,0,-,-,-,0,-,-
Cc1csc2nc(COc3ccc(NC(=O)COc4ccc(F)cc4)cc3)cc(=O)n12,-,-,0,0,-,-,-
Cc1ccc(S(=O)(=O)N(C)c2ccc(OCC(=O)Nc3nnc(C4CC4)s3)cc2)cc1,0,0,0,0,0,-,-
OC(COCc1ccccc1)CN1CCN(c2ccccc2)CC1 (stereo not given),0,86,86,0,0,?,?
COc1ccccc1NC(=O)CN1C(=O)COc2ccc(S(=O)(=O)N3CCC(C)CC3)cc21,0,0,0,0,0,-,-
CC1(C)CC(=O)C(N=Nc2ccc3ncsc3c2)=C(O)C1,0,0,0,0,0,-,-
Cc1cccc2sc(NC(=O)CSCc3ccccc3)nc12,0,0,44,0,0,0,0
Cc1ccc(-n2ncc3c(NCCC4=CCCCC4)ncnc32)cc1C,-,-,0,0,-,-,-
COCCn1c(=S)[nH]c2cc(C(=O)N3CCN(c4cccc(Cl)c4)CC3)ccc2c1=O,0,-,-,-,0,-,-
SMILES,D2 PAM-1,D2 antag,D2 ag-1,D2 PAM-2,D2 ag-2,D3 ag,D2 ag-3
CS(=O)(=O)N(Cc1ccc(Cl)cc1)c1ccc(C(=O)NCC2CCCO2)cc1 (stereo not given),0,0,0,0,0,-,-
Cc1ccc(N2CCN(CC(O)COc3ccc([N+](=O)[O-])cc3)CC2)cc1 (stereo not given),0,0,0,0,0,-,-
CCOCCCNC(=O)C1CCN(C(=O)c2cc3sccc3n2C)CC1,-,-,0,0,-,-,-
COc1ccc(N2CCN(CCCNC(=O)c3sc4ncccc4c3-n3cccc3)CC2)cc1,-,-,-,0,-,-,-
CC(=O)c1ccc(NC(=O)Cn2cnc(S(=O)(=O)N3CCc4ccccc43)c2)cc1,0,0,54,0,0,0,0
CCN1CCN(c2sc(S(=O)(=O)CC)nc2S(=O)(=O)c2ccc(C)cc2)CC1,0,-,-,-,0,-,-
N=C(N)N1CCN(Cc2ccccc2)CC1,-,0,41.5,0,-,0,0
CCOc1ccc(NC(=O)CC2C(=O)NCCN2C(=O)Nc2ccccc2)cc1 (stereo not given),0,0,0,0,0,0,0
COc1cc(CNC(=O)c2ccc3c(c2)N(C)C(=O)C2CCCCN32)cc(OC)c1OC (stereo not given),-,-,0,0,-,-,-
COc1ccc(NC(=O)COc2coc(CN3CCN(c4ccccc4)CC3)cc2=O)cc1,0,0,50,0,0,0,0
CCOc1ccccc1C(=O)N1CC(=O)Nc2ccc(C)cc2C1c1ccccc1 (stereo not given),-,-,0,-,-,-,-
Cc1coc(C)c1C(=O)Nc1ccc2ccccc2c1,0,0,0,0,0,0,0
CCOc1ccc(CCNC(=O)CN2CCN(Cc3ccc(Cl)cc3)C2=O)cc1OCC,-,-,0,0,-,-,-
Cc1ccc2c(c1)cc1c(=O)n(CC(=O)NCc3ccco3)nc(C)n12,-,-,0,0,-,-,-
CC(=O)N1CCc2c(sc3c2c(=O)n(CCc2ccccc2)c(=O)n3Cc2ccc(F)cc2)C1,-,-,0,0,-,-,-
CCNC(=S)N(CCc1c(C)[nH]c2ccc(C)cc12)Cc1cc(OC)c(OC)c(OC)c1,0,0,0,0,0,-,-
O=C(NCCNC1CCC(c2ccccc2)CC1)c1cccs1 (stereo not given),0,48,50,0,0,0,0
CCCCN1CCc2c(c3ccccc3n2Cc2ccccc2)C1,0,0,0,0,0,-,-
CCCn1c(C2CCCN2c2nc(-c3cccc(Br)c3)cs2)nc2cc(Cl)c(Cl)cc21 (stereo not given),0,0,40,0,0,0,0
